Results from PubChem BioAssay.
The source made the active and inactive calls.

Legend:
[1] = compound effects on differentiated 3T3-L1 adipocyte viability – cell-based, 3T3-L1 adipocytes, calcein-AM fluorescence, 48 h, basal, profiling panel (AID 1163); conditions: 3T3-L1 adipocytes viability, higher = more signal
[2] = compound effects on hepatocellular carcinoma cell viability – HepG2, calcein-AM fluorescence, 48 h, basal, profiling panel (AID 1164); conditions: higher = more signal
[3] = compound effects on multiple myeloma cell viability – MM1S, calcein-AM fluorescence, 48 h, basal, profiling panel (AID 1165); conditions: higher = more signal
[4] = calcein-AM signal in unstimulated myeloma cells – cell-based, calcein-AM fluorescence, 48 h, PK04 Diversity Set, profiling panel (AID 1166); conditions: RPMI8226 myeloma viability, higher = more signal;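 further: cells grown under basal conditions without added stimulus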
[5] = JC-1 mitochondrial signal, unstimulated HepG2 cells – cell-based, JC-1 fluorescence, 24 h, 100 nL compound, profiling panel (AID 1167); conditions: HepG2 mitochondrial potential, higher = more signal
[6] = JC-1 mitochondrial signal, unstimulated adipocytes – cell-based, JC-1 fluorescence, 3T3-L1 adipocytes, 24 h, 100 nL compound, profiling panel (AID 1168); conditions: JC-1 mitochondrial fluorescence, higher = more signal, called active from +8 up or from −8 down
[7] = JC-1 mitochondrial signal, unstimulated myeloma cells – cell-based, JC-1 fluorescence, RPMI8226, 24 h, 100 nL compound, profiling panel (AID 1169); conditions: JC-1 mitochondrial potential fluorescence, higher = more signal
[8] = JC-1 mitochondrial signal, unstimulated MM1S myeloma – cell-based, JC-1 fluorescence, 24 h, 100 nL compound, profiling panel (AID 1170); conditions: MM1S mitochondrial potential, higher = more signal
[9] = resazurin metabolic signal in A549 cells – cell-based, resazurin fluorescence, 24 h, PK04 Diversity Set, profiling panel (AID 1171); conditions: A549 viability, higher = more signal, called active from +8 up or from −8 down
[10] = resazurin metabolic signal in HepG2 cells – cell-based, resazurin fluorescence, 24 h, PK04 Diversity Set, profiling panel (AID 1172); conditions: HepG2 viability, higher = more signal
[11] = budding yeast growth changes without added modifier – OD600, strain BY4716, 24 h, basal condition, primary screen (AID 1173); conditions: S. cerevisiae BY4716 growth, OD600, 24 h; higher = more signal, called active from +8 up or from −8 down
[12] = viability profiling in MM1S myeloma cells – cell-based, resazurin fluorescence, basal, 24 h, PK04 Diversity Set, profiling panel (AID 1174); conditions: higher = more signal, called active from +8 up or from −8 down
[13] = molecular target: Dihydroorotate dehydrogenase (quinone), mitochondrial (Plasmodium falciparum (isolate 3D7)) (UniProt Q08210); assay: inhibition of P. falciparum DHODH – biochemical, C-terminal His tag, absorbance 600 nm, primary screen (AID 1175); conditions: PfDHODH enzyme, DCIP absorbance 600 nm; higher = more signal, called active from +8 up or from −8 down;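 further: recombinant parasite enzyme with a five histidine tag at its C terminus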
[14] = growth modulation of vineyard yeast isolate – strain RM11-1a, OD600, basal, 24 h, primary screen (AID 1177);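 further: cultures grown under basal conditions with no added stressor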; conditions: S. cerevisiae RM11-1a growth, OD600, 24 h; higher = more signal, called active from +8 up or from −8 down
[15] = growth of efflux-deficient E. coli DRC39 – strain DRC39, OD650, 24 h, E. coli filamentation inducers, primary screen (AID 1178);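 further: growth measured as culture turbidity by optical density at 650 nm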; conditions: E. coli DRC39 acrAB, higher = more signal, called active from +8 up or from −8 down
[16] = growth of efflux-deficient E. coli DRC39 – strain DRC39, OD650, 48 h, E. coli filamentation inducers, primary screen (AID 1179);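 further: screen aims at cell division blockers that make cells filament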; conditions: E. coli DRC39 delta-acrAB growth, higher = more signal, called active from +8 up or from −8 down
[17] = viability profiling in RPMI8226 myeloma cells – cell-based, resazurin fluorescence, basal, 24 h, PK04 Diversity Set, profiling panel (AID 1180); conditions: higher = more signal;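 further: RPMI8826 multiple myeloma cell line at 5000 cells per well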
[18] = molecular target: E3 ubiquitin-protein ligase XIAP (Homo sapiens) (UniProt P98170); assay: small molecules binding XIAP protein – biophysical, small-molecule microarray, fluorescence 635 nm, primary screen (AID 1181); conditions: higher = more signal;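 further: score merges 667 nm emission and signal to noise over triplicate slides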
[19] = tested on: XIP peptide (Xip251-270) binding; assay: XIP fragment 251-270 binding compounds – biochemical, small-molecule microarray, fluorescence 635/667 nm, 0.1 µg/mL protein, primary screen (AID 1182); conditions: fluorescent protein binding, 635 nm, higher = more signal, called active from +8 up or from −8 down
[20] = tested on: XIP peptide (Xip251-270); assay: compounds binding XIP fragment 251-270 – biochemical, small-molecule microarray, fluorescence 635/667 nm, 0.5 µg/mL protein, primary screen (AID 1183); conditions: fluorescence 635 nm, higher = more signal

Chain of Dihydroorotate dehydrogenase (quinone), mitochondrial (Plasmodium falciparum (isolate 3D7)) (Q08210 whole entry, looked up): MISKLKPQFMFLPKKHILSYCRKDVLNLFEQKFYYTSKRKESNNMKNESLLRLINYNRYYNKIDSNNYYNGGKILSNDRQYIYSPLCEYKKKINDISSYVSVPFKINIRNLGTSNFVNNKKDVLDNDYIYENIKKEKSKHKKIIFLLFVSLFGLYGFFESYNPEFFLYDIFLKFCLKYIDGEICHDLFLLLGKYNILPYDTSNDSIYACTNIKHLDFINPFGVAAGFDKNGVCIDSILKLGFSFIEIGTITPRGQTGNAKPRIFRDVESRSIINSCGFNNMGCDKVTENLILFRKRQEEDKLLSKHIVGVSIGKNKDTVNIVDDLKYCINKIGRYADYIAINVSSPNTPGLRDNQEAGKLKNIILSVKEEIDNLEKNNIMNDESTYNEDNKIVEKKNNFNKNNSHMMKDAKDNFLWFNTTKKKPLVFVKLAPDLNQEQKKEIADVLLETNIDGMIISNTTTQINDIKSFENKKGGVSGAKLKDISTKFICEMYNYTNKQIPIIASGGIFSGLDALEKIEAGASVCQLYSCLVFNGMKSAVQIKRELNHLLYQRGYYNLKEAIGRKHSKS
Chain of E3 ubiquitin-protein ligase XIAP (Homo sapiens) (P98170 whole entry, looked up, the tested form may be a part): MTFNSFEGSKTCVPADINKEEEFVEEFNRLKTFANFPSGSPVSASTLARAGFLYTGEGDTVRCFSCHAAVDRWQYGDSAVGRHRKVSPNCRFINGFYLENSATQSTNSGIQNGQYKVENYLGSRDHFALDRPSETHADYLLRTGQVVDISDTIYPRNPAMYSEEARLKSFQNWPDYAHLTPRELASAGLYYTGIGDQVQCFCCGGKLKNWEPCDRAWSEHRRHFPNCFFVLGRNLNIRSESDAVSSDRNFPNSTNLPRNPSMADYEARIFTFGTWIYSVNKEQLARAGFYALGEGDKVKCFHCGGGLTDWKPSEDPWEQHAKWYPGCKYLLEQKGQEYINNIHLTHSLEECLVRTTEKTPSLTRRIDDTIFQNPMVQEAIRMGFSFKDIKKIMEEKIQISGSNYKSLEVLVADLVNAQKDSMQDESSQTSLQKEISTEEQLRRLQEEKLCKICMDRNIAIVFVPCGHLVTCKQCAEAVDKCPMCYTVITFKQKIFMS

Compound | z-score [1] | z-score [2] | z-score [3] | z-score [4] | z-score [5] | z-score [6] | z-score [7] | z-score [8] | z-score [9] | z-score [10] | z-score [11] | z-score [12] | composite z-score [13] | z-score [14] | z-score [15] | z-score [16] | z-score [17] | composite z-score [18] | composite z-score [19] | composite z-score [20]
COc1ccc([Si](C)(C)[C@H]2[C@H](CC(=O)N(CCO)Cc3ccccc3)O[C@@]3(C(=O)N(Cc4ccc(N5CCC5=O)cc4)c4ccccc43)[C@@H]2C)cc1 | 0.816 | -0.861 | -1.22 | -3.56 | 0.197 | 1.44 (inactive) | -0.995 | 0.233 | -1.1 (inactive) | 0.0408 | -0.344 (inactive) | -1.3 (inactive) | -0.983 (inactive) | 1.73 (inactive) | 1.61 (inactive) | 1.46 (inactive) | -1.97 | -0.0948 | 2.44 (inactive) | 0.365
C[C@@H](OCc1ccccc1)C1NC(=O)[C@@]23C(=O)N[C@@H](Cc4ccccc4)C2[C@H](C)[C@@]2(C)O[C@H]2C3/C=C/C/C=C\CNC(=O)[C@@H]2CCCN2C1=O (stereo not given in full) | 0.812 | 0.11 | -1.11 | -0.722 | 2.87 | 0.566 (inactive) | 0.0782 | 1.19 | 1.46 (inactive) | 0.432 | -1.9 (inactive) | 0.556 (inactive) | -0.0867 (inactive) | -0.421 (inactive) | 2.53 (inactive) | 1.66 (inactive) | 0.685 | 0.176 | 0.187 (inactive) | -1.05
C=C(CCCC)/C(=C/C[C@@H](OC(=O)c1ccncc1)c1ccc(OCCO)cc1)c1cnc2ccccc2c1 | 1.56 | -0.375 | -1.52 | -0.393 | 2.07 | -0.0617 (inactive) | -0.344 | 0.279 | 0.395 (inactive) | 0.0347 | -2.64 (inactive) | 0.803 (inactive) | -2.2 (inactive) | 0.365 (inactive) | 1 (inactive) | 0.734 (inactive) | 1.59 | -0.035 | 0.384 (inactive) | 0.697
COc1ccc(C(=O)Nc2cccc(CN3C(=O)[C@@]4(O[C@@H](CCO)[C@H]([Si](C)(C)c5ccc(OC)cc5)[C@H]4C)c4ccccc43)c2)cc1 | -0.301 | -4.74 | -2.7 | -4.46 | -1.97 | 2.77 (inactive) | -0.972 | -2.36 | -5.62 (inactive) | -6.42 | -3.58 (inactive) | -9.06 (active) | -0.873 (inactive) | 2.06 (inactive) | 2.75 (inactive) | 1.55 (inactive) | -6.22 | 0.0049 | 0.11 (inactive) | 0.115
CC1CC/C=C\[C@H]2OC34C=CCN(C(C)C)C(=O)[C@H]3N(C(CO)C(C)C)C(=O)[C@@H]4C2C(=O)O1 (stereo not given in full) | 0.252 | -0.0224 | 1.4 | 0.652 | 0.686 | 1.39 (inactive) | -0.723 | 1.62 | 0.351 (inactive) | 0.788 | -0.718 (inactive) | 1.15 (inactive) | -1.87 (inactive) | -0.488 (inactive) | 1.36 (inactive) | 1.46 (inactive) | 0.838 | -0.194 | 0.0648 (inactive) | -1.15
[N-]=[N+]=NCc1ccccc1C[C@@]1(C(=O)O)N=C(c2ccc(OCCCO)cc2)O[C@@H]1c1ccccc1 | 0.298 | -0.187 | -0.139 | 0.0527 | -0.586 | 0.493 (inactive) | -0.497 | 0.394 | 0.946 (inactive) | 0.458 | -3.34 (inactive) | 0.954 (inactive) | 0.0567 (inactive) | -1.01 (inactive) | 2.63 (inactive) | 1.26 (inactive) | 0.903 | 0.188 | 1.35 (inactive) | 0.687
COC(=O)c1c2oc(c1C(=O)OC)C(=O)N[C@@H](C(C)C)Cn1nncc1C1(CCCCC1)NC(=O)N[C@H](CO)CC2 | -0.5 | 0.619 | 0.276 | -0.161 | 1.58 | 0.994 (inactive) | 0.144 | 1.08 | 2.11 (inactive) | 2.17 | -3.46 (inactive) | 1.4 (inactive) | 0.62 (inactive) | -0.989 (inactive) | 2.61 (inactive) | 2.18 (inactive) | 0.928 | 0.0623 | -0.503 (inactive) | -0.985
CCCNC(=O)[C@@H]1c2ccccc2C(=O)N(Cc2cc(C(F)(F)F)cc(C(F)(F)F)c2)[C@H]1c1ccc(CO)cc1 | 1.6 | 0.174 | -0.298 | -1 | 1.4 | -0.652 (inactive) | 0.188 | 1.01 | 0.741 (inactive) | 0.397 | -0.367 (inactive) | 1.52 (inactive) | 0.754 (inactive) | 0.288 (inactive) | 1.06 (inactive) | -0.625 (inactive) | 1.63 | -0.374 | 0.133 (inactive) | 0.219
